Screening data as filed in PubChem.
PostGolgi yeast: phenotypic screen on post-Golgi transport, primary screen. 98,000 compounds, 0.9% hits. post-Golgi transport phenotypic cell assay. inhibition, % at 10 µM;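 further: yeast cells grown in 1536-well plates; yeast grown about 18 h at 30C before absorbance read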
CYP2C9 inh: blockers of cytochrome P450 2C9 activity – biochemical, luminescence, ADME assay, primary screen | AID 777, 2007 | 96,000 compounds, 20% hits | inhibition, % at 5 µM | CYP2C9 Supersomes, luciferin-H conversion;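 active means blocking of liver enzyme CYP2C9 beyond about 50% at 5 µM, limit read from the data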
CYP2C19 activ: human CYP2C19 activators, primary screen, biochemical, luminescence | recombinant CYP2C19, luciferin-H EGE luminescence; stronger effect = higher value; 0 = fully inhibited enzyme, 1 = untreated enzyme | activation factor at 5 µM | 96,000 tested, under 10 active;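 active means activation factor of at least 2 at 5 µM in the primary screen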;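 further: 0 = wells with 2.5 mM tranylcypromine and 1 = vehicle-only wells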
Target sequence (P33261 whole entry, looked up): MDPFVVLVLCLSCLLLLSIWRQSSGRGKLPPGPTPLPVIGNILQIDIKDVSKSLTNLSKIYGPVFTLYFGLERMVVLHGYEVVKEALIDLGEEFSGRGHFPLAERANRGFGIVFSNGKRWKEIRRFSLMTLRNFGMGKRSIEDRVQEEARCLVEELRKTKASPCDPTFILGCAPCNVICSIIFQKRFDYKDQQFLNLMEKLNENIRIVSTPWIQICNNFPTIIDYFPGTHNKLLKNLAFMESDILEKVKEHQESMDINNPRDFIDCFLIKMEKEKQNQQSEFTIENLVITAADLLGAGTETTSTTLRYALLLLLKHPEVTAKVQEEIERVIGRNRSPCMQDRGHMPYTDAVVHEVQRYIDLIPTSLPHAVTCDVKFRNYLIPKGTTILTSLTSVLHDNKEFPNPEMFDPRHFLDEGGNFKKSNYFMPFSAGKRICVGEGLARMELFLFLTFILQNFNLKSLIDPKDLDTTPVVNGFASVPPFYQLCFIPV
PostGolgi ctrl: growth inhibition of yeast control strain, primary screen, counter-screen for post-Golgi transport modulator project; efflux-deficient yeast background strain, growth absorbance A615, 16 h; inhibition, % at 10 µM; 98,000 compounds, 5% hits; AID 738, 2007
CYP2C19 inh: blockers of cytochrome P450 2C19 activity – biochemical, luminescence, ADME assay, primary screen. inhibition, % at 5 µM. 96,000 compounds, 21% hits. P33261. AID 778, 2007. CYP2C19 Supersomes, luciferin-H EGE luminescence, 30 min;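 active means CYP2C19 inhibition above a set limit at 5 µM in the primary screen, cut at about 50% in these data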;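 further: plate controls were negative control wells for no effect and 2.5 mM tranylcypromine positive control for full effect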
CYP2C9 activ: human CYP2C9 activators, primary screen, biochemical, luminescence. recombinant CYP2C9, luciferin-H conversion; stronger effect = higher value; factor 1 = untreated enzyme, 0 = blocked. activation factor at 5 µM. 96,000 compounds, 1.4% hits;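 active means activation factor of 2 or more for CYP2C9 at a 5 µM dose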;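 further: 0 = sulfaphenazole-blocked wells and 1 = vehicle-only wells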
* hit, by the source's call; . = not tested or not shown. An excerpt weighted towards active compounds, which were near 32% of everything screened. Unless noted, no stated cut-off is given here; in the data, active means inhibition above about 30%; inactive means the rest.

SMILES | PostGolgi yeast | CYP2C9 inh | CYP2C19 activ | PostGolgi ctrl | CYP2C19 inh | CYP2C9 activ
Cc1cc(C)nc(NC(=O)/C=C/c2ccc(Cl)cc2Cl)c1 | 12 | -36 | 0.9 | 57* | 5 | 1.4
O=C(Cc1ncc(C(F)(F)F)cc1Cl)N1CCN(c2ccc(F)cc2)CC1 | 1 | -248 | 0.5 | -2 | 51* | 3.5*
O=C(CCSc1ccc(F)cc1)Nc1ccc(-n2cnnn2)cc1 | -5 | 16 | 0.4 | -3 | 59* | 0.8
O=C1OC(Nc2ccc(Br)cc2F)c2ccccc21 (stereo unspecified) | . | -8 | 1.1 | . | -6 | 1.1
Cc1ccc(-n2c(CCc3ccccc3)nnc2SCC(=O)NCc2ccccc2)cc1C | 10 | 48 | 0.3 | 3 | 67* | 0.5
CCCc1ccc(OCCNC(C)=O)cc1 | 5 | . | . | 4 | . | .
O=C(NCc1ccccn1)C1COc2ccccc2O1 (stereo unspecified) | 6 | -1 | 0.2 | 8 | 77* | 1
Cc1ccc(C)c(OCC(=O)Nc2nonc2NC(=O)COc2cc(C)ccc2C)c1 | -1 | 77* | 0.8 | 11 | 15 | 0.2
COc1ccc(S(=O)(=O)N2N=C(C)Oc3ccccc3C2=O)cc1 | 0 | 9 | 0.4 | 1 | 65* | 0.9
Cc1nc2ccc(NC(=S)NC(C)C)cc2nc1C | 1 | -3 | 1.1 | -5 | -8 | 1
COc1ccc(N2CCN(CC(=O)Nc3cc(C)on3)CC2)cc1 | 9 | 8 | 1.1 | 5 | -8 | 0.9
Cc1cc(C(C)(C)C)oc1C(=O)N(CC(=O)NC1CCCC1)Cc1ccc(F)cc1 | -4 | -9 | 0.7 | 8 | 30 | 1.1
N#CC1=C(SCC(N)=O)NC2=C(C(=O)c3ccccc32)C1c1ccc(Cl)cc1 (stereo unspecified) | 4 | 63* | 0.5 | 11 | 48 | 0.4
COC(=O)C1=C(N)Oc2cc(C)n(Cc3cccnc3)c(=O)c2C1c1cccc(OC)c1OC (stereo unspecified) | 0 | 50* | 0.7 | 7 | 35 | 0.5
COc1cc(NC(=O)C2CCCCC2)c(OC)cc1NC(=O)CN1CCCCC1 | 17 | 12 | 0.9 | 9 | 6 | 0.9
Cc1ccc(Cn2ccc(NC(=O)CCSc3nc(-c4ccco4)cc(C(F)(F)F)n3)n2)cc1 | 2 | 93* | 0.2 | 50* | 81* | 0.1
Cc1ccc(C(=O)n2c3ccccc3c3ccccc32)cc1 | -2 | 78* | 0.9 | 0 | 7 | 0.2
COc1ccccc1C1CC(c2ccc(Cl)cc2)Nc2nc(N)nn21 (stereo unspecified) | -3 | 1 | 0.5 | 24 | 50* | 1
Cn1cccc1C(=O)NC(=O)COC(=O)c1ccc(O)cc1 | 4 | -313 | 1 | -5 | 4 | 4.1*
COc1ccc(S(=O)(=O)C(C#N)c2nc3ccccc3nc2N2CCC(C)CC2)cc1 (stereo unspecified) | . | -8 | 1 | . | -3 | 1.1
O=C(O)c1ccc(N2C(=O)C3ON(c4ccccc4)C(c4ccccc4F)C3C2=O)cc1 (stereo unspecified) | -2 | 0 | 0.5 | 1 | 52* | 1
O=S(=O)(c1cccs1)N1CN(Cc2cccs2)c2nc3ccccc3nc21 | 0 | 79* | 0.1 | 20 | 93* | 0.2
COc1ccc(-c2cc(=O)n(-c3nc4ccccc4[nH]3)[nH]2)cc1 | 5 | 28 | 1.2 | 0 | -22 | 0.7
CCOc1ccc(CCNC(=O)C2CCN(S(=O)(=O)N3CCOCC3)CC2)cc1OCC | 0 | -12 | 1.1 | 1 | -7 | 1.1
O=C(Cn1c(NCCO)nc2ccccc21)c1ccco1 | -5 | -6 | 1 | 15 | -4 | 1.1
C=CCN1C(=O)C(CC(=O)Nc2ccccc2)SC1=Nc1c(C)n(C)n(-c2ccccc2)c1=O (stereo unspecified) | 13 | 41 | 0.7 | 10 | 26 | 0.6
Cc1nn(C)cc1CNC(=O)c1ccc(Br)o1 | -7 | 8 | 0.9 | 1 | 14 | 0.9
COc1cccc(C(=O)Nc2ccc(F)c(F)c2F)c1 | -40 | 13 | 0.5 | 15 | 54* | 0.9
COc1ccc2cc(C(c3nnnn3C(C)(C)C)N3CCc4ccccc4C3)c(=O)[nH]c2c1 (stereo unspecified) | 2 | 94* | 0.3 | 6 | 65* | 0.1
O=C(COC(=O)c1ccc(S(=O)(=O)N2CCOCC2)cc1)NC1CCCCCC1 | -8 | 18 | 0.9 | 2 | 6 | 0.8
